Shiga inhibitor = A qHTS for Small Molecule Inhibitors of Shiga Toxin; inhibition, % at 38.7 µM; Vero cells, Shiga toxin protein synthesis inhibition reporter; AID 2315, 2010; 290,000 compounds, 9.2% hits; in the data active = inhibition mostly above about 28%, no sharp cut-off; inactive = mostly below about 43%
Cycloheximide cs = Cycloheximide Counterscreen for Small Molecule Inhibitors of Shiga Toxin; cell reporter, cycloheximide protein synthesis inhibition counterscreen; max response, %; 300,000 compounds, 12% hits; in the data active = max response mostly above about 13%, no sharp cut-off; inactive = mostly below about 14%; note: read at 38.3 µM for the half of the compounds with a filed dose
FBPA Giardia inh = qHTS Assay for Inhibitors of Fructose-1,6-bisphosphate Aldolase from Giardia Lamblia. purified Giardia FBPA. AID 2451, 2010. Potency, µM (top dose mostly 59.6 µM), usual class: inhibitors. A8B2U2. 290,000 compounds, 0.71% hits; note: nearly all actives have a fitted effect of over 55% in size
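40 nM FBPA preincubated 10 min at RT with compound (up to 57.5 uM final), then substrate plus GAPDH/TPI/NAD/arsenate coupling and diaphorase/resazurin added. Fluorescence read after 20 min at RT, 525/598 nm.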
LmPK inh = qHTS Assay for Inhibitors of Leishmania Mexicana Pyruvate Kinase (LmPK) | 290,000 compounds, 0.37% hits | Potency, µM (top dose mostly 57.5 µM), actives largely listed as inhibitors | Q27686 | purified LmPK, Kinase-Glo ATP luminescence, 1 h
Target sequence (Q27686 whole entry, looked up): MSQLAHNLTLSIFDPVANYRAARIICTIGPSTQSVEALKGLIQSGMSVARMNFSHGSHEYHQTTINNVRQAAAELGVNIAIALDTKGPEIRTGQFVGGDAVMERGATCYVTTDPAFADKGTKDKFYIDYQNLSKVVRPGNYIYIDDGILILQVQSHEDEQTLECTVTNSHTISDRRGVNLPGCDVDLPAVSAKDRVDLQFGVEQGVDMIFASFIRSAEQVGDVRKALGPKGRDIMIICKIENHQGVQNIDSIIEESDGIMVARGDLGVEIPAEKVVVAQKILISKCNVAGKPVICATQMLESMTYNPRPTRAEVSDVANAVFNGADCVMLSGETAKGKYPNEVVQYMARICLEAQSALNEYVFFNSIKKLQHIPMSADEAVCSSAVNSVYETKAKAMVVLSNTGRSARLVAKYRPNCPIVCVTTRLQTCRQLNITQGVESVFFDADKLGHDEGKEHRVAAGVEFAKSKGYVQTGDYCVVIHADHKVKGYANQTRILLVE
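In 50 mM imidazole pH 7.2 with 7 mM MgCl2, LmPK (0.1 nM) turned over PEP (0.5 mM) and ADP (0.1 mM) for 1 h at room temperature. Luciferase read-out of ATP.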
RE007 growth inh = qHTS Assay for Inhibitors of the HIV-1 protein Vpr; S. pombe RE007 Vpr strain, BacTiter-Glo ATP luminescence, 24 h; Potency, µM (titrated, usually from 92.2 µM), usual class: inhibitors; 360,000 compounds, 0.21% hits; AID 651644, 2012; active = well fitted falling curve with a large enough effect; inconclusive = small, poorly fitted or top-dose-only effect; inactive = no such curve, though single readings can be large or run the other way; note: nearly all actives have a fitted effect of over 50% in size
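Fission yeast strain RE007, carrying one chromosomally integrated HIV-1 vpr copy, was seeded at OD 0.01 in PMG+AL medium with 23 nL pinned compound. After 24 h at 30 °C and 99% humidity, viability was read by BacTiter-Glo luminescence.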
TbPYK inhibitor = qHTS of Trypanosoma Brucei Inhibitors; TbPYK enzyme, Kinase-Glo Plus ATP luminescence, 45 min; pyruvate kinase (Trypanosoma brucei), Q57TT1; 410,000 compounds, 0.12% hits; Potency, µM (top dose mostly 76.8 µM), usual class: inhibitors; note: nearly all actives have a fitted effect of over 50% in size
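ADP (130 uM final) triggers the TbPYK reaction after compound addition; incubation is 45 min at room temperature. Kinase-Glo Plus is then added and luminescence imaged. Normalized data are fitted to concentration-effect curves.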
Numbers stand for hits; i = inactive; ? = inconclusive; nt = no result shown; [ ] = another dose, or the depositor's remark. Only a selection was taken, and hits are over-represented in it overall. Unless noted, calls come from the whole dose curve; as a rule, active = well fitted curve in the direction sought with a large enough effect; inconclusive = small, poorly fitted or top-dose-only effect, or another doubt; inactive = no such curve, though single readings can be large; an effect the other way counts as inactive or inconclusive.

SMILES	Shiga inhibitor	Cycloheximide cs	FBPA Giardia inh	LmPK inh	RE007 growth inh	TbPYK inhibitor
O=C(CSC(=S)N1CCSCC1)c1ccccc1	93	27	i	i	i	i
Cc1ccccc1Nc1cc(C)c2c(O)cccc2n1	i	23.0	i	i	i	i
O=C(NCc1ccco1)c1ccc2ccccc2n1	i	i	i	i	i	i
CC1CCCCC12NC(=O)N(Cc1cc(=O)n3ccsc3n1)C2=O (stereo not given)	i	30	i	i	i	i
Brc1ccc(-c2ccc(/C=N/Nc3nc(N4CCOCC4)nc(N4CCOCC4)n3)o2)cc1	i	i	i	i	i	i
O=C(O)c1ccc(N/N=C/c2cn(Cc3ccc(F)cc3)c3ccccc23)cc1	70.2	29.5	i	i	i	i
CC1CC[C@@]23CCC4(C)[C@@]5(C)CCC6C(C)(C)C(=O)CC[C@@]6(C)C5C=C[C@@]4(OC2=O)C3C1C (stereo not given in full)	nt	nt	i	nt	nt	nt
O=C(O)/C=C/c1cc(F)c(S(=O)(=O)N2CCN(S(=O)(=O)c3ccc4c(c3)OCCO4)CC2)cc1F	i	i	nt	nt	nt	nt
Cc1ccc(NC(=S)NC(=O)C2CCC2)cc1C	101	53	i	i	i	i
CCCCC(=O)Nc1ccc(NC(=O)c2cnccn2)cn1	i	25	i	i	i	i
Cc1cc(NCCCn2ccnc2)n2nc(C)c(-c3ccc(Cl)cc3)c2n1	i	26	i	i	i	i
Cc1nc(CSc2ccc(Cl)cc2)cs1	111	36	i	i	i	i
COc1cc2oc(=O)cc(-c3ccc(-c4ccc(NC(C)=O)cc4)cc3)c2c(OC)c1OC	81.2	53.2	i	nt	nt	nt
COc1ccc(OCC(=O)NCc2ccc(Cl)cc2)cc1	nt	i	i	i	i	i
O=C(O)c1ccc(CNS(=O)(=O)c2ccc3ccccc3c2)cc1	55	i	i	i	i	i
CN(C(=O)COC(=O)c1cc2ccccc2oc1=O)C1CCCCC1	nt	nt	nt	nt	i	i
COc1ccc(C(=O)N/N=C/c2ccc3cccc(O)c3n2)cc1	i	i	i	i	i	i
CC(=O)OCC(NC(=O)C(COCc1ccccc1)NC(=O)OC(C)(C)C)C1OC(n2ccc(=O)[nH]c2=O)C(OC(C)=O)C1OC(C)=O (stereo not given)	i	i	i	nt	nt	nt
Cc1cc(Nc2ccccc2)n(C(=O)c2ccccc2)n1	i	47.2	i	i	i	i
CN(Cc1ccccc1)C(=S)NC(=O)C1CCCCC1	i	28.3	i	i	i	i
COc1cc(-c2nc3ccccn3c2/N=C/c2ccccc2)ccc1O	i	i	i	i	i	i
COc1ccc(-c2csc(Nc3ncccn3)n2)cc1C	48	31	i	i	i	i
O=C(Nn1cnc2ccccc2c1=O)c1ccc(Br)cc1	90	41	i	i	i	i
Fc1cccc(/C=N/Nc2ccc3ccccc3n2)c1	i	21	i	i	i	i
Cc1ccccc1Nc1nc(N)nc(-c2oc3ccccc3c2C)n1	122	64	i	i	i	i
SMILES	Shiga inhibitor	Cycloheximide cs	FBPA Giardia inh	LmPK inh	RE007 growth inh	TbPYK inhibitor
O=C(Nc1ccc2oc(-c3cccnc3)nc2c1)c1ccccc1F	nt	nt	nt	nt	nt	i
CCCCCCCCCCC1=C(C)C(=O)C(OC)=C(OC)C1=O	i	i	?	nt	nt	nt
CC(=O)Nc1ccc(Nc2cc(C)nc3c(-c4ccc(Cl)cc4)c(C)nn23)cc1	i	i	i	i	i	i
O=C(NCc1ccccc1Br)c1ccc2nc(N3CCCCC3)sc2c1	nt	nt	nt	nt	nt	i
CC(C)(C)OC(=O)N1CCCC1C(=O)NC1COC2CC(n3cc(F)c(=O)[nH]c3=O)OC12 (stereo not given)	i	i	i	nt	nt	nt
Cn1c(/C(C#N)=C/c2cccc(O)c2)nc2ccccc21	i	43	i	i	i	i
CC1CCCC(C)N1C(=O)c1cc(-c2ccc(Cl)c(Cl)c2)on1 (stereo not given)	i	i	i	i	i	i
CCC(=O)N1CCN(c2ccc(NC(=O)c3ccco3)cc2)CC1	31	28	i	i	i	i
O=C(NCc1ccccn1)Nc1ccccc1C(F)(F)F	i	15	nt	i	i	i
CCCCS(=O)(=O)/C=C\C=C/S(=O)(=O)CCCC	i	i	i	i	8.91µM	?
S=C(Nc1ccccc1)N1CCOCCOCCN(C(=S)Nc2ccccc2)CCOCCOCC1	i	i	i	i	i	i
CC(=O)NC(C)Cc1ccccc1 (stereo not given)	i	i	i	i	i	i
COc1ccc(CNC(=O)N2CCc3ccccc3C2)cc1Cl	i	14	i	i	i	i
COc1ccc2c(c1)C(c1ccccc1C)CC(=O)O2 (stereo not given)	i	i	i	nt	nt	nt
CC(C)(C=O)C1=CC(=O)c2ccccc2C1=O	25	28	?	13µM	8.9µM	?
O=C(CSc1nc(-c2ccccc2)cn1-c1ccccc1F)Nc1ccc(F)cc1	nt	nt	nt	nt	nt	i
CCCOc1ccc(N2C(=O)CC(SCc3nc4ccccc4[nH]3)C2=O)cc1 (stereo not given)	i	i	i	i	63.1µM	i
CCOC(=O)Cc1csc(N/N=C\c2cccc(Br)c2)n1	51.9	11.2	i	i	i	i
CCOc1ncccc1C(=O)OCC(=O)Nc1ccc(-c2nc3ccc(C)cc3s2)cc1	128	76	i	i	i	i
COc1ccc(NC(=O)NCCC2=CCCCC2)cc1	71	28	i	i	i	i
CCS(=O)(=O)N1Cc2ccccc2CC1C(=O)Nc1nc2ccccc2[nH]1 (stereo not given)	194.1	33.9	i	i	i	i
Cc1csc(NC(=O)c2cc3c(s2)CCCCC3)n1	i	15	i	?	i	i
O=C(COC(=O)c1ccccc1)Nc1ccccc1Br	65	40	i	i	i	i
COC(=O)c1ccccc1-c1ccc(/C=N/NC(N)=O)o1	i	i	i	i	i	i
Nc1c(-c2cccc(Cl)c2)cnn1-c1cccc(C(F)(F)F)c1	58	31	i	i	?	i
SMILES	Shiga inhibitor	Cycloheximide cs	FBPA Giardia inh	LmPK inh	RE007 growth inh	TbPYK inhibitor
COc1cc(Nc2ncc3c(n2)CCN(Cc2ccc(OC(C)C)c(OC)c2)C3)cc(OC)c1	nt	nt	nt	nt	nt	i
CCOC(=O)c1sc(Nc2nc3c(F)cccc3s2)cc1C	72	38	i	i	i	i
O=C(NNc1c2ccccc2nc2ccccc12)c1cccc(O)c1	i	i	i	i	i	i
CC1CCC2C(=O)N3C(CCC(C)[C@H]3c3ccccc3Br)C(=O)N2C1c1ccccc1Br (stereo not given in full)	nt	nt	i[12.9 µM]	nt	nt	nt
CCCOc1ccc(NC(=O)C(=O)NCCCN2CCOCC2)cc1	nt	nt	nt	nt	nt	i
O=C(NCCc1ccccc1Cl)c1sc2ncccc2c1-n1cccc1	nt	nt	nt	nt	nt	i
O=C(CSc1ncccn1)NC(=O)Nc1ccc2c(c1)OCCO2	46	35	i	i	i	i
N#CCCS(=O)(=O)c1nnnn1-c1ccccc1	i	19	i	i	nt	nt
Cc1nc2ccccc2c(=O)n1/N=C/c1ccccn1	i	28	i	i	i	i
CCOc1ccc(NC(=O)c2cc(S(=O)(=O)N3CCCCCC3)cn2C)cc1	nt	nt	nt	nt	nt	i
